# PMC5540273 (PLoS ONE, 2017)
# System: T1, AMPK-alpha2
# T1 construct: gene PRKAA2
# Details: concentration: 1 μM, replicates: in singlicate; n = 1
# 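Further: KINOMEscan kinase panel screen.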
row,Compound,%Inh [%]
1,Cl.c1ccc(-c2ccc3c(Nc4ccc5[nH]ccc5c4)ccnc3c2)nc1 [GW440138],0
2,Nc1n[nH]c2cnc(-c3ccccc3)cc12 [SB-642124],30
3,CN(C)Cc1ccc(-c2ccc3c(Nc4ccc(Oc5ccccn5)cc4)ccnc3c2)o1 [GW567148],0
4,CC(C)(C)c1ccc2nccc(Nc3cccc(O)c3)c2c1 [GW856795],0
5,O=c1[nH]cc(-c2ccc(N3CCOCC3)cc2)c2sc(-c3cn[nH]c3)cc12 [GSK2276055],0
6,O=C(Nc1n[nH]c2cc(-c3ccoc3)ccc12)C1CC1 [SB-738481],0
7,CC(=O)N1CCN(c2ccc(Nc3nccc(-c4sc(C(C)C)nc4-c4cccc(NS(=O)(=O)c5cccc(Cl)c5)c4)n3)cn2)CC1 [GSK1660437],75
8,COc1cc2c(cc1OCCN1CCNCC1)ncc1c3ccc(C#N)cc3[nH]c21,4
9,CNC(=O)c1ccccc1Nc1nc(Nc2ccc(N3CCOCC3)cc2)ncc1Cl.Cl [GSK1576028],99.4
10,Oc1cc(Nc2ccnc3cc(I)ccc23)ccc1F [GW552771],1
11,COc1cccc(C2=C(Nc3ccc(Cl)c(C(=O)O)c3)C(=O)NC2=O)c1 [SB-390769],2
12,O=C(Nc1cccc(-c2nn3ccccc3c2-c2ccnc(Nc3cccc(F)c3)n2)c1)c1c(F)ccc(F)c1Cl [GSK357952],21
13,O=C(Nc1cccc(Oc2ccc3nc(NC(=O)C4CC4)cn3n2)c1)c1ccccc1C(F)(F)F,3
14,CSc1cccc2c(-c3ccncn3)c(-c3ccc(F)cc3)nn12 [GW514786],0
15,Cn1cc(-c2[nH]c3cc(NC(=O)[C@H](N)C4CCCCC4)cc4c3c2C=NNC4=O)cn1,81
16,COc1ccc(CNC(=O)NC2CCN(c3ccnc(Nc4ccc(F)cc4)n3)CC2)cc1 [GSK1379788],0
17,COc1cccc(NC(=O)NC2CCN(c3ccnc(Nc4cc(OC)c(OC)c(OC)c4)n3)C2)c1 (stereo not shown) [GSK1379763],0

row,Compound,%Inh [%]
1,O=C(Nc1n[nH]c2nc(-c3ccc(O)cc3)ccc12)C1CC1 [SB-710363],0
2,CN1CCN(CCCNc2nccc(-c3c(-c4ccc(F)cc4)nn4cc(C(F)(F)F)ccc34)n2)CC1 [GW621581],19
3,c1ccc(-c2n[nH]cc2Nc2ccnc3ccccc23)nc1 [GW694077],0
4,CCc1ccc(-c2ccc3c(c2)-c2c(cnn2C)S(=O)(=O)N3C)cc1,0
5,NCCCC(NC(=O)c1cc(Br)c(-c2ccnc3[nH]ccc23)s1)c1ccccc1.O=C(O)C(F)(F)F.O=C(O)C(F)(F)F (stereo not shown) [GSK1287544],35
6,Nc1ncc(-c2cccnc2)c2scc(-c3ccc4c(c3)CCN4C(=O)Cc3ccccc3)c12 [GSK683281],20
7,Cl.c1ccc(-c2ccc3c(Nc4ccc5[nH]ncc5c4)ccnc3c2)nc1 [GW440137],0
8,Cc1ccc(C)c(NC(=O)NC2CCN(c3ccnc(Nc4ccc(F)cc4)n3)C2)c1 (stereo not shown) [GSK1379720],0
9,COc1cc(Nc2nccc(-c3c(-c4cccc(NC(=O)c5c(F)cccc5F)c4)nn4ccccc34)n2)cc(OC)c1OC [GSK323521],23
10,Fc1ccc(-c2ncn(C3CCNCC3)c2-c2ccnc(Oc3ccc(-c4ccccc4)cc3)n2)cc1 [SB-245391],20
11,COc1cc(Nc2ncc3c(C)nc(-c4cc5ccccc5[nH]4)n3n2)cc(OC)c1OC [GW869516],61
12,Clc1ccc(-c2nn3ncccc3c2-c2ccnc(Nc3ccc4c(c3)OCCO4)n2)cc1 [GW829116],0
13,c1ccc(-c2cnc3nccnn23)cc1 [AH20685],0
14,O=C(Nc1ccccc1F)NC1CCN(c2ccnc(Nc3ccc(F)cc3)n2)CC1 [GSK1379800],0
15,Cc1occc1-c1ncc(OC[C@@H](N)Cc2c[nH]c3ccccc23)cc1-c1ccc2[nH]nc(C)c2c1.O=C(O)C(F)(F)F [GSK682037],0
16,C[C@@H]1CC[C@@H](C(=O)Nc2ccccc2)CN1c1cc(-c2ccc3c(N)n[nH]c3c2)nc(N)n1 [GSK2286062],0
17,COc1cc(Nc2nccc(-c3c(-c4cccc(NC(=O)c5c(F)cccc5F)c4)nn4ncccc34)n2)cc(OC)c1OC [GSK327238],48
